Results published in PubChem BioAssay AID1159580 (chemical genetic matrix, 2015).
Where “and” joins values, the source holds several entries; their conditions need not be identical. Equal entries are not always repeated. Screen size: about 5,500 compounds; about 2,000 (36%) were called active. About 18% were inconclusive and are not listed. No stated cut-off is given here; in the data, active means normalized growth mostly below about 0.91 (no sharp cut-off); inconclusive means no clear call, values can overlap the other calls; inactive means mostly above about 0.92. The list shows a part of the results.

Assay: chemical genetic growth profiling, strain panel (AID 1159580);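 further: tested at 20 µM; growth read once vehicle control cultures reached saturation at 30 °C; 1 = growth at the plate median or of vehicle wells; lower values mean less growth of the strain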
Conditions: S. cerevisiae deletion strains, growth OD

Measured: normalized growth

CC(C)(C)NCC(O)COc1cccc2c1C[C@H](O)[C@H](O)C2 (stereo not given in full)
inactive: locus YAL021C, strain ccr4, active compounds read low 0.99 | locus YAL026C, strain drs2, active compounds read low 1.01 | locus YAL030W, strain snc1, active compounds read low 0.995 | locus YBL061C, strain skt5, active compounds read low 1 | locus YBR009C, strain hhf1, active compounds read low 0.999 | locus YBR021W, strain FUR4, active compounds read low 1.03 | locus YBR023C, strain chs3, active compounds read low 1.01 | locus YBR171W, strain sec66, active compounds read low 1.01 | locus YBR229C, strain ROT2, active compounds read low 1.01 | locus YBR231C, strain swc5, active compounds read low 1 | locus YBR279W, strain paf1, active compounds read low 1 | locus YCL011C, strain gbp2, active compounds read low 1 | locus YCL016C, strain dcc1, active compounds read low 1 | locus YCL029C, strain bik1, active compounds read low 0.997 | locus YCL061C, strain MRC1, active compounds read low 1.01 | locus YCL069W, strain vba3, active compounds read low 1 | locus YCR088W, strain abp1, active compounds read low 1 | locus YDL005C, strain med2, active compounds read low 1.01 | locus YDL035C, strain GPR1, active compounds read low 0.983 | locus YDL040C, strain nat1, active compounds read low 0.999 | locus YDL074C, strain BRE1, active compounds read low 1.06 | locus YDL101C, strain DUN1, active compounds read low 0.999 | locus YDL134C, strain PPH21, active compounds read low 1 | locus YDL185W, strain tfp1, active compounds read low 0.96 | locus YDL192W, strain arf1, active compounds read low 0.982 | locus YDR001C, strain nth1, active compounds read low 1.01 | locus YDR069C, strain doa4, active compounds read low 1 | locus YDR101C, strain arx1, active compounds read low 1.05 | locus YDR137W, strain rgp1, active compounds read low 1.01 | locus YDR150W, strain NUM1, active compounds read low 0.992 | locus YDR159W, strain sac3, active compounds read low 1 | locus YDR162C, strain NBP2, active compounds read low 0.964 | locus YDR195W, strain ref2 0.999 | locus YDR297W, strain sur2, active compounds read low 1 | locus YDR318W, strain mcm21, active compounds read low 0.979 | locus YDR334W, strain swr1, active compounds read low 1.02 | locus YDR335W, strain msn5, active compounds read low 1 | locus YDR388W, active compounds read low 0.989 | locus YDR392W, strain spt3, active compounds read low 1.01 | locus YDR502C, strain sam2, active compounds read low 0.99 | locus YEL003W, strain gim4, active compounds read low 1 | locus YEL037C, strain rad23, active compounds read low 1.01 | locus YEL061C, strain CIN8 (second series), active compounds read low 1.01 | locus YEL061C, strain CIN8, active compounds read low 0.999 | locus YER015W, strain faa2, active compounds read low 0.999 | locus YER016W, strain bim1, active compounds read low 1.01 | locus YER110C, active compounds read low 0.976 | locus YER111C, strain swi4, active compounds read low 1 | locus YER155C, strain BEM2 (second series), active compounds read low 0.997 | locus YER155C, strain BEM2, active compounds read low 0.999 | locus YER167W, strain BCK2, active compounds read low 0.996 | locus YFR010W, strain ubp6, active compounds read low 1.02 | locus YGL078C, strain dbp3, active compounds read low 0.989 | locus YGL086W, strain mad1, active compounds read low 1.02 | locus YGL167C, strain pmr1, active compounds read low 1 | locus YGL173C, strain kem1, active compounds read low 1.01 | locus YGL227W, strain vid30, active compounds read low 1.01 | locus YGL240W, strain doc1, active compounds read low 1 | locus YGL248W, strain PDE1, active compounds read low 1.01 | locus YGL253W, strain hxk2, active compounds read low 1.02 | locus YGR135W, strain pre9, active compounds read low 0.951 | locus YGR229C, strain SMI1, active compounds read low 0.989 | locus YGR252W, strain gcn5, active compounds read low 0.986 | locus YHR013C, strain ard1, active compounds read low 1.03 | locus YHR027C, strain rpn1, active compounds read low 1 | locus YHR030C, strain SLT2, active compounds read low 0.992 and 1.02 | locus YHR079C, strain IRE1 (second series), active compounds read low 0.987 | locus YHR079C, strain IRE1, active compounds read low 1.01 | locus YHR094C, strain hxt1, active compounds read low 0.995 | locus YHR129C, strain ARP1, active compounds read low 0.991 | locus YHR142W, strain chs7, active compounds read low 1.01 | locus YHR200W, strain rpn10, active compounds read low 0.987 | locus YIL066C, strain RNR3, active compounds read low 1 | locus YIL073C, strain SPO22, active compounds read low 0.883 | locus YIL125W, strain kgd1, active compounds read low 0.998 | locus YIR030C, strain dcg1, active compounds read low 0.984 | locus YJL092W, strain hpr5, active compounds read low 1.01 | locus YJL095W, strain BCK1 (second series), active compounds read low 1.01 | locus YJL095W, strain BCK1, active compounds read low 1.02 and 1.04 | locus YJL115W, strain asf1, active compounds read low 1.02 | locus YJL129C, strain trk1, active compounds read low 1 | locus YJL134W, strain LCB3, active compounds read low 0.989 | locus YJL154C, strain vps35, active compounds read low 0.995 | locus YJL164C, strain tpk1, active compounds read low 1 | locus YJL166W, strain qcr8, active compounds read low 1 | locus YJL168C, strain set2, active compounds read low 1 | locus YJL187C, strain SWE1 (second series), active compounds read low 1.01 | locus YJL187C, strain SWE1, active compounds read low 1.01 | locus YJR043C, strain POL32, active compounds read low 1 | locus YJR066W, strain TOR1, active compounds read low 1
